Measurements as given in PubChem BioAssay (NCI).
Where “and” joins values, the source holds several entries; their conditions need not be identical. Equal values may be shown once. Compounds without any hit were thinned out: in the full panel of roughly 83,000, 20% have a hit.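 Values shown are percent growth following 48 h exposure of cells in 96-well plates to a single concentration of compound; below 10 was considered active.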 Calls of active or inactive are those of the source.

What was measured:
Assay in all cases: NCI-60 one-dose screen, 48 h (100 = growth as untreated, 0 = no growth, -100 = all killed)
Settings in all cases: 10 µM unless noted
T-47D breast = test system: T-47D breast
BT-549 breast = test system: BT-549 breast
MDA-MB-435 melanoma = test system: MDA-MB-435 melanoma
SW-620 colon = test system: SW-620 colon
MCF7 breast = test system: MCF7 breast
HCT-116 colon = test system: HCT-116 colon
HCC-2998 colon = test system: HCC-2998 colon
KM12 colon = test system: KM12 colon

SMILES	growth (T-47D breast)	growth (BT-549 breast)	growth (MDA-MB-435 melanoma)	growth (SW-620 colon)	growth (MCF7 breast)	growth (HCT-116 colon)	growth (HCC-2998 colon)	growth (KM12 colon)
Cc1nonc1-c1ccc2c(c1)OCO2	88.5% (inactive) and 98.4% (inactive)	111% (inactive) and 115% (inactive)	89.9% (inactive) and 109% (inactive)	105% (inactive) and 107% (inactive)	99.6% (inactive) and 98.3% (inactive)	112% (inactive) and 98.5% (inactive)	100% (inactive) and 107% (inactive)	95.4% (inactive) and 116% (inactive)
COc1ccccc1/C=C1\COc2ccc(O)c(O)c2C1=O	11.6% (inactive)	24.2% (inactive)	8.84% (active)	3.71% (active)	14.8% (inactive)	8.37% (active)	69.7% (inactive)	20.8% (inactive)
O=C(/C=C/c1ccc([N+](=O)[O-])cc1)c1ccccc1	60.2% (inactive)	93.6% (inactive)	89.3% (inactive)	72.1% (inactive)	20.2% (inactive)	17% (inactive)	102% (inactive)	57% (inactive)
CC(=O)c1c(C)nc(SCC(=O)Nc2ccc(Cl)cc2)n1-c1ccc(Cl)cc1	72.1% (inactive)	92.1% (inactive)	89.6% (inactive)	87.6% (inactive)	82.9% (inactive)	67.7% (inactive)	102% (inactive)	98.5% (inactive)
CN(C)CCCn1c2nc(=O)[nH]c(=O)c-2nc2cc(Cl)c(Cl)cc21	34.8% (inactive)	113% (inactive)	106% (inactive)	13.6% (inactive)	4.93% (active)	-18.5% (active)	91.6% (inactive)	57.5% (inactive)
CN(C)CC1(C)Cc2ccsc2C1O (centres undefined)	113% (inactive) and 100% (inactive)	113% (inactive) and 102% (inactive)	111% (inactive) and 107% (inactive)	105% (inactive) and 112% (inactive)	110% (inactive) and 105% (inactive)	115% (inactive) and 104% (inactive)	107% (inactive) and 103% (inactive)	116% (inactive) and 106% (inactive)
CNC(=O)c1cc(Oc2ccc3nc(NC(=O)Nc4ccc(C(F)(F)F)cc4)sc3c2)ccn1	44.8% (inactive)	62.3% (inactive)	40.9% (inactive)	37.9% (inactive)	42% (inactive)	7.67% (active)	104% (inactive)	65% (inactive)
Cc1ccc(Cl)cc1N1CCN(C(=O)[C@@H]2C[C@@H]2c2ccc(F)cc2)CC1	83.4% (inactive)	97.6% (inactive)	97.6% (inactive)	101% (inactive)	90.6% (inactive)	68.8% (inactive)	98.8% (inactive)	85.1% (inactive)
COc1ccc(NC(=O)Nc2ccccc2CNc2nc(Nc3ccc(OCCN4CCCC4)cc3)ncc2Cl)cc1	27.2% (inactive)	32% (inactive)	-70.9% (active)	2.1% (active)	-60.5% (active)	-20.1% (active)	16.3% (inactive)	0.945% (active)
COc1ccc(CCNC(=O)COc2cc3c(Nc4ccc(F)c(Cl)c4)ncnc3cc2OC)cc1OC	70% (inactive)	99.5% (inactive)	97.2% (inactive)	101% (inactive)	91.9% (inactive)	107% (inactive)	101% (inactive)	96.9% (inactive)
CCCCCCCC/C=C\CCCCCCCCOc1ccccc1CC(=O)NCC[N+]1(C)CCOCC1	84.4% (inactive)	82.3% (inactive)	95.8% (inactive)	81.7% (inactive)	82.2% (inactive)	71.8% (inactive)	45.4% (inactive)	47.3% (inactive)
COc1cc(/C=C2\C(=O)N(CCCCn3c4ccccc4c(=O)c4ccccc43)c3ccccc32)cc(OC)c1O	66.1% (inactive)	51.1% (inactive)	6.24% (active)	47.4% (inactive)	22.8% (inactive)	57.6% (inactive)	92.4% (inactive)	58.4% (inactive)
CCc1c2c(nc3ccc(OCc4ccc(B5OC(C)(C)C(C)(C)O5)cc4)cc13)-c1cc3c(c(=O)n1C2)COC(=O)[C@]3(O)CC	0.841% (active)	28.8% (inactive)	9.46% (active)	15.6% (inactive)	2.53% (active)	2.03% (active)	26.7% (inactive)	0.421% (active)
O=C(CN1C(=O)S/C(=C\C(Cl)=C\c2ccccc2)C1=O)NC1C=CS(=O)(=O)C1 (centres undefined)	4.56% (active)	2.33% (active)	-31.4% (active)	-36.4% (active)	11.1% (inactive)	-62.3% (active)	65.6% (inactive)	16.4% (inactive)
COc1cc(/C=C(/c2ccccc2)[N+](=O)[O-])c(OC)c2c1OCO2	-55.9% (active)	-84.4% (active)	-23% (active)	-40.5% (active)	-36.4% (active)	-86.4% (active)	-91% (active)	-50.8% (active)
COCCn1cc(-c2nc(-c3cn(CCOC)c4ncccc34)cs2)c2ccccc21	-3.64% (active)	77.7% (inactive)	108% (inactive)	115% (inactive)	10.5% (inactive)	79.9% (inactive)	42.2% (inactive)	21.1% (inactive)
C=CCN1C=CC(=O)[C@H](O[Si](C)(C)C(C)(C)C)[C@@H]1/C=C/c1ccccc1	-80.7% [100 µM] (active)	-62.4% [100 µM] (active)	-48.2% [100 µM] (active)	-58.9% [100 µM] (active)	-75.1% [100 µM] (active)	-77.5% [100 µM] (active)	-87.3% [100 µM] (active)	-71.8% [100 µM] (active)
COc1cc(CNC(=O)CCCC/C=C/C(C)C)ccc1O	97.4% (inactive) and 96.2% (inactive)	125% (inactive) and 83.4% (inactive)	99% (inactive) and 106% (inactive)	113% (inactive)	103% (inactive) and 96.7% (inactive)	96.4% (inactive) and 100% (inactive)	143% (inactive) and 109% (inactive)	106% (inactive) and 108% (inactive)
Nc1nc2ccccc2c2c(=O)c3ccc(Cl)cc3sc12	53.9% (inactive)	94.3% (inactive)	101% (inactive)	76% (inactive)	29.9% (inactive)	82.1% (inactive)	114% (inactive)	87.5% (inactive)
COc1ccc(S(=O)(=O)Nc2cc(Sc3cccc4cccnc34)c(O)c3ccccc23)cc1	-30.9% (active)	27.7% (inactive)	16.4% (inactive)	-59.2% (active)	-50.5% (active)	-36.8% (active)	38.6% (inactive)	20.3% (inactive)
COc1ccc(C2Nc3nc(SC)nc(N)c3N=C3c4ccccc4CCC32)cc1 (centres undefined)	80% (inactive)	105% (inactive)	93.2% (inactive)	76.1% (inactive)	62.9% (inactive)	51.5% (inactive)	103% (inactive)	85.9% (inactive)
O=C(Oc1ccc(CO[N+](=O)[O-])cc1)c1ccccc1	-37.4% (active)	-97% (active)	-94% (active)	-56.8% (active)	-54.4% (active)	-86.2% (active)	-81.9% (active)	-78.9% (active)
CCCCCCCCCCCCC[C@H](O)C[C@H](O)[C@H](C)N	122% [1.25 µM] (inactive)	107% [1.25 µM] (inactive)	116% [1.25 µM] (inactive)	99.9% [1.25 µM] (inactive)	104% [1.25 µM] (inactive)	83.1% [1.25 µM] (inactive)	26.7% [1.25 µM] (inactive)	116% [1.25 µM] (inactive)
CC(=O)Nc1c(I)c(NC(C)=O)c(I)c(C(=O)O)c1I	96.6% (inactive) and 102% (inactive)	101% (inactive) and 97.9% (inactive)	101% (inactive) and 102% (inactive)	102% (inactive) and 117% (inactive)	98.6% (inactive) and 96.9% (inactive)	110% (inactive) and 93% (inactive)	106% (inactive)	104% (inactive) and 123% (inactive)
Clc1ccc2c(NCCN3CCN(c4ccnc(N5CCCC5)n4)CC3)ccnc2c1	2.2% (active)	75.8% (inactive)	15.2% (inactive)	12.9% (inactive)	12.3% (inactive)	4.45% (active)	0.613% (active)	54.3% (inactive)
N=C(N)c1ccc(-c2ccc(-c3ccc(F)cc3)s2)nc1	76.3% (inactive)	82.1% (inactive)	70.2% (inactive)	26% (inactive)	21.9% (inactive)	3.54% (active)	16.2% (inactive)	18.7% (inactive)
C#CCOCC1CN(C)C(=O)O1 (centres undefined)	126% (inactive)	131% (inactive)	101% (inactive)	97% (inactive)	90.2% (inactive)	119% (inactive)	109% (inactive)	107% (inactive)
CC(C)(C)c1cc(NC(=O)Nc2ccc(-c3cn4c(n3)sc3cc(OCCN5CCOCC5)ccc34)cc2)no1	-33% (active) and -23.2% (active)	4.32% (active) and 9.08% (active)	65.1% (inactive) and 31.5% (inactive)	49.9% (inactive) and 21.1% (inactive)	9.99% (active) and 22.3% (inactive)	8.69% (active) and 14.3% (inactive)	39.1% (inactive) and 56.4% (inactive)	13.7% (inactive) and 9.16% (active)
